Screening results as filed in PubChem.
aSyn yeast inh: inhibitors of alpha-synuclein toxicity in yeast; Yeast expressing alpha-synuclein, growth rescue, BacTiter-Glo, 24 h; Potency, µM (titrated, usually from 46.1 µM), for inactives: at the top dose growth rescue (activation), actives largely listed as activators; 0.14% of 370,000 active; AID 652106; also: % of control where 0% means no effect; nearly all actives have a fitted effect of over 65% in size
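Rescue of yeast growth: cells expressing toxic alpha-synuclein, induced in galactose at OD600 0.02, incubated with compound 24 h at 30 C. ATP luminescence quantified growth; inhibitors of toxicity appear as activators.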
TDP-43 yeast inh: rescues yeast growth from TDP-43 toxicity | 1.8% of 410,000 active | Potency, µM (highest dose often 46.1 µM), for the others: at the highest dose growth rescue (activation), hits mostly activators | TDP-43 expressing yeast growth rescue, BacTiter-Glo, 24 h; also: % of control where 0% means no effect; nearly all actives have a fitted effect of over 50% in size
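Yeast cells expressing TDP-43 under galactose induction are exposed to compounds for 24 hr at 30 deg C. BacTiter-Glo luminescence measures growth, so protective compounds score as activators.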
Abeta yeast res: restores growth of yeast expressing A-beta42 peptide. yeast expressing A-beta42, growth rescue, OD600, 48 h; response scale: 0% DMSO, 100% iron-clioquinol control. Potency, µM (top dose mostly 46.1 µM), most hits filed as activators. 0.063% of 410,000 active. AID 1347071; also: nearly all actives have a fitted effect of over 55% in size
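Growth rescue measured by 600 nm absorbance after 48 h yeast culture at 30 C with compound. Values normalized between DMSO and an equimolar ferric chloride plus clioquinol control.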
FUS yeast rescue: FUS proteinopathy suppression in yeast; S. cerevisiae FUS-expressing, growth rescue, OD600, 24 h; Potency, µM (top dose mostly 76.6 µM), usual class: activators; 0.24% of 390,000 active; AID 1347120;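 also: plate controls were DMSO vehicle for no effect and reference control for full effect; nearly all actives have a fitted effect of over 55% in size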
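Compound concentration series was pinned onto galactose-induced FUS-expressing yeast seeded at OD 0.005. Plates sat 24hr at 30C; absorbance at 600 nm gave growth. DMSO served as background control.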
Active calls of the source: *; i = inactive; ? = inconclusive; . = no result given; [ ] = remark or other dose. Shown are actives, neighbours in structure and some others; about 2.1% of the full set was active somewhere. Calls follow the shape of the dose curve; as a rule, active = well fitted curve in the direction sought with a large enough effect; inconclusive = small, poorly fitted or top-dose-only effect, or another doubt; inactive = no such curve, though single readings can be large; an effect the other way counts as inactive or inconclusive. Potency is read from the fitted curve at half-maximal effect.

SMILES	aSyn yeast inh	TDP-43 yeast inh	Abeta yeast res	FUS yeast rescue
C=CCNC1=C(Cl)C(=O)N(c2cccc(Cl)c2Cl)C1=O	20%	16µM*	i[9.22 µM]	i
CC(=O)c1cccc(NC(=O)c2nc(-c3ccccc3)n(-c3cccc(Cl)c3)n2)c1	.	35µM*	i	?
O=C(OCc1nc2scc(-c3ccccc3)c2c(=O)[nH]1)c1ccco1	5%	35µM*	?	i
Cc1ccc(C)c(S(=O)(=O)N2C(=S)NC(=O)C2CC(C)C)c1 (configuration not stated)	?	25µM*	i	i
Clc1ccc(-c2nc3ccc(Cl)cn3c2Cc2ccccc2)cc1	25%	20µM*	i	i
CCOc1ccccc1NC(=S)NC(=O)C1CCCCC1	-26%	20%	7.1µM*	i
CCCCN(C=O)c1c(CC)nc2c(OCCC)cccn12	1%	9%	i	i
Cn1c(=O)c2cc(C(=O)NC3CCCCCC3)sc2c2ccccc21	.	1%	i	i
O=C(Cn1cc(SCc2ccc(C(F)(F)F)cc2)c2ccccc21)N1CCCC1	.	35µM*	i	?
CCCCOc1ccc(C(=O)NCc2nnnn2-c2ccc(C)c(C)c2)cc1	.	20µM*	i	i
Cc1nn(Cc2ccc(C(=O)N/N=C/c3ccncc3)o2)c(C)c1Cl	10%	-1%	i	i
O=C(c1cc(=O)c2ccccc2o1)N1CCN(c2ccccc2F)CC1	6%	14µM*	i	i
O=C(CSc1c2c(nc3cc(Cl)ccc13)CCCC2)NCCCN1CCOCC1	8%	7%	i	i
CN(c1ccccc1)c1nc(-n2ccnc2)nc(-n2ccnc2)n1	28%	?	i	i
COc1ccc(C(=O)OCN2C(=O)c3ccccc3C2=O)cc1	?	10µM*	i	i
NC(=O)CSc1oc(-c2ccc(F)cc2)nc1S(=O)(=O)c1ccccc1	0%	0%	i	i
CC(OC(=O)c1ccccc1O)C(=O)Nc1ccc(Cl)cn1 (configuration not stated)	0%	8%	i	i
Cc1ccccc1OCc1nc2ccccc2n1C	-16%	18µM*	i	i
Cn1c(Nc2ccc(F)cc2)nc2ccccc21	1%	-8%[1.82 µM]	i	i
COc1ccc(C2CC(=O)N(Cc3ccc(F)cc3)c3ccccc3S2)cc1 (configuration not stated)	11%	16µM*	i	i
COC(=O)c1sc(NC(=O)COc2ccccc2C)nc1C	-4%	8%	i	i
S=c1[nH]nc2ccc3ccccc3n12	0%	13µM*	i	i
Cc1ccccc1C(=O)NNC(=S)NC(=O)c1ccc(Cl)cc1Cl	1.6µM*	10µM*	?	i
COc1cccc(C(C)(O)c2nc(/C=C/c3ccccc3)cs2)c1 (configuration not stated)	?	25µM*	i	i
COc1ccc(/C=N/NC(=O)c2ccc(Cl)cc2)cc1Cn1cc(Cl)cn1	5%	10%	i	i
SMILES	aSyn yeast inh	TDP-43 yeast inh	Abeta yeast res	FUS yeast rescue
O=C(N/N=C/c1cccnc1)c1cc(-c2ccccc2)nc2ccccc12	1%	-6%	i	i
Cc1cc(C)n(-c2nc3ccccc3c(=O)n2OCc2ccc(Cl)cc2)n1	-3%	11µM*	i	i
COC(=O)CCS(=O)(=O)c1nc(-c2ccccc2)cc(C(F)(F)F)n1	-1%	?	i	i
COc1ccc(-c2ccnc3nc(N4CCN(c5ccccc5)CC4)nn23)cc1	1%	14µM*	i	i
CC(=O)Nc1ccc(C(=O)OCc2ccccc2Cl)cc1	-25%	20µM*	i	i
O=C1c2ccccc2C(=O)C1c1ccc(O)cc1	1%	-11%[0.397 µM]	i	i
COc1ccc(-c2cc(C(F)(F)F)nc(-n3cc(Cl)cn3)n2)cc1	-4%	11µM*	i	?
CCc1nnc(NC(=O)C2CC(=O)N(Cc3ccccc3)C2)s1 (configuration not stated)	0%	-7%	i	i
Brc1ccc(CSc2nnc(-c3cccnc3)o2)cc1	1%	-2%[9.22 µM]	i	i
CCOC(=O)Nc1cccc(OCC(=O)Nc2ccccc2OC)c1	-7%	16µM*	i	i
COc1cccc(CCC(=O)N(C)C2CCCN(Cc3ccccc3F)C2)c1 (configuration not stated)	-3%	13%	i	i
N#Cc1ccc(C(=O)Nc2nc(SCc3ccc(Cl)cc3)n[nH]2)cc1	0%	0%	i	i
O=[N+]([O-])c1ccccc1-c1cc(-c2cc(Cl)ccc2O)n[nH]1	0%	13µM*	i	.
O=C(CSc1cccc[n+]1[O-])c1cc(Cl)ccc1Cl	12%	11µM*	?	i
O=c1ccc(/C=C/c2ccccc2)nn1Cc1ccccc1	9%	20µM*	i	i
CCOc1cccc2sc(N(CCN(C)C)C(=O)c3ccc(Br)s3)nc12	8%	-3%	i	i
CCN=c1scc(-c2ccco2)n1/N=C/c1ccc(OC)c(O)c1	-3%	?	i	.
C#CCOCCOCCOCCNc1nc(N2CCN(C(=O)CCCCCCCCCCNC(=O)Cn3cc(C[C@@H](C)O)nn3)CC2)nc(N2CCN(C(=O)CCCCCCCCCCNC(=O)[C@@H](CCSC)n3cc(CCO)nn3)CC2)n1	-1%	8%	i	4µM*
COc1ccc(CNC(=O)C2=C(C)C(=O)OC23CCC(C)CC3)cc1 (configuration not stated)	8%	16µM*	i	i
COc1ccccc1C(=O)N1CCN(c2cccc(C(F)(F)F)c2)CC1	3%	14µM*	i	i
COC(=O)c1ccc(CSc2nnc(C)s2)cc1	-24%	11%	i	i
COc1ccc(N2CCN(C(=O)CCc3c(C)nc4cc(-c5cccc(F)c5)nn4c3C)CC2)cc1	.	11%	i	i
CC(=O)Nc1cccc(-c2nnc(SCC(=O)c3cc([N+](=O)[O-])ccc3Cl)o2)c1	0%	1%	i	13µM*
Clc1ccc(-c2noc3ncnc(NCCc4ccccc4)c23)cc1	-2%	18µM*	i	i
O=C1CC(c2ccc3c(c2)OCCO3)Oc2ccccc21 (configuration not stated)	-7%	14µM*	i	i
S=C(NCc1ccccn1)Nc1ccc(Br)cc1Cl	3%	13µM*	?	i
OC(c1cccc(Cl)c1)c1nc(-c2ccccc2)cs1 (configuration not stated)	?	14µM*	i	i
Cc1ccc(S(=O)(=O)N2CCOCC2)cc1C(=O)NCC1CCCO1 (configuration not stated)	-12%	-12%	i	i
CCCc1cc(C(N)=O)c(NC(=O)c2ccco2)s1	-6%	?	i	i
